Screening data as filed in PubChem.
SMARCA2 activ – increases SMARCA2 function in MMTV reporter cells; MG213 cells, MMTV-luciferase reporter, dexamethasone, overnight; activation, % at 9.1 µM; hit rate 1% among 370,000; AID 652017; in the data active = activation above about 7.8%;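 note: 0% = vehicle wells and 100% = reference activator wells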
DAX1 inh-1 – inhibits human nuclear receptor DAX1. P51843. inhibition, % at 6.75 µM. hit rate 0.99% among 340,000. HEK293 Gal4-DAX1 luciferase reporter, luminescence;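 active = inhibition above the mean over all tested compounds plus 3 SD, cut at about 4.2% in these data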;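 note: 0% = DAX1-transfected cells with DMSO and 100% = empty-vector control cells with DMSO; inhibition shows as a rise in luminescence from relieved DAX1 repression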
Target sequence (P51843 207-470 limits assumed): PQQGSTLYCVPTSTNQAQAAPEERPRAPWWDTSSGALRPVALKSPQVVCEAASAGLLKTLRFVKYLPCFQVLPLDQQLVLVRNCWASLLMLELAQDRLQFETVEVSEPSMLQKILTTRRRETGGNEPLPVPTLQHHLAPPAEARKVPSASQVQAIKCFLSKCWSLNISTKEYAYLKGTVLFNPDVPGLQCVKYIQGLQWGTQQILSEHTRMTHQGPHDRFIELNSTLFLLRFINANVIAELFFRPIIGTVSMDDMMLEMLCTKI
DAX1 inh-2 – inhibitors of DAX1 repression of SF-1 activated StAR promoter. HEK293T StAR-luciferase reporter, SF-1/DAX-1 repression relief. inhibition, % at 6.8 µM. hit rate 1.1% among 370,000;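 active = inhibition above the mean over all tested compounds plus 3 SD, cut at about 3.6% in these data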;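 note: 0% = DAX-1 cells with DMSO and 100% = cells lacking DAX-1 with DMSO; higher inhibition means more luminescence from relief of DAX-1 repression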
hcDAF12 agonist – activates DAF-12 receptor from parasite H. contortus. activation, % at 6.8 µM. AID 652067. hit rate 1.4% among 370,000. HEK293 hcDAF-12 lit1-tk-luc reporter, luminescence; 0% DMSO, 100% Δ7-dafachronic acid;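 active = activation above the mean of all tested compounds plus 3 SD, cut at about 5.5% in these data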;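 note: 100% = response to 3 µM Δ7-dafachronic acid high control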
ssDAF12 agonist – S. stercoralis DAF-12 activation, primary screen | AID 652126 | hit rate 1% among 370,000 | HEK293 ssDAF-12/GRIP1 lit1-tk-luc reporter, luminescence; % of 3 µM dafachronic acid response | activation, % at 6.8 µM;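 active = activation above the mean over all tested compounds plus 3 SD, cut at about 0.9% in these data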;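 note: 0% = DMSO-only wells and 100% = 3 µM delta7-dafachronic acid wells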
hgDAF-12 ag – agonists of H. glycines DAF-12 nuclear receptor; HEK293 GAL4-hgDAF12 UAS-luciferase reporter, agonist luminescence; normalized to butyrate control; activation, % at 6.8 µM; hit rate 1.8% among 370,000; AID 687014;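 active = activation above a cutoff set at the mean of all screened compounds plus 3 SD, cut at about 10% in these data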;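 note: 0% = DMSO wells and 100% = sodium butyrate wells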
SMARCA2 act conf – SMARCA2 activation, confirmation screen. MG213 cells, MMTV-luciferase with dexamethasone, luminescence, overnight; MG213 cells expressing E1A, Rb sequestered; DMSO wells 0%, reference activator 100%. AID 652260. hit rate 30% among 3,500. activation, % at 9.1 µM. shares compounds with SMARCA2 activ;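 active = activation above its plate's cutoff, the mean activation of tested wells plus 3 SD, cut at about 7.9% in these data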
GAL4-VP16 Luc – counter-screen for SMARCA2 activators: GAL4-VP16 luciferase reporter activation; AID 686939; hit rate 41% among 3,500; shares compounds with SMARCA2 activ; activation, % at 9.1 µM; HEK293 GAL4-VP16 pG5luc reporter, luciferase luminescence; scaled: DMSO wells 0%, SAHA wells 100%;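 active = activation above the solvent-only control well mean plus 3 SD, averaged across control plates, cut at about 5.2% in these data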
The depositor's hits bear a star; · = not tested or not shown; ! = not active in a repeat. Hits are enriched below; roughly 4.8% of the tested compounds scored in any of these assays.

SMILES	SMARCA2 activ	DAX1 inh-1	DAX1 inh-2	hcDAF12 agonist	ssDAF12 agonist	hgDAF-12 ag	SMARCA2 act conf	GAL4-VP16 Luc
CCOC(=O)c1sc(NC(=O)Nc2cccc(Cl)c2)cc1C	-4	1	1	1	1	10	·	·
Cc1ccc(-c2cc3nc4c(c(=O)n3[nH]2)CCCC4)cc1	6	3	2	3	0	9	·	·
COc1ccc(NC(=O)c2ccc(Oc3ncccn3)cc2)cc1	9.4*	1	2	0	-1	4	2	4
COc1ccc(CCN(C)C(=O)c2ccc(C)c(S(=O)(=O)N3CCCCC3)c2)cc1OC	-2	0	-2	-2	-1	1	·	·
Cn1nc2sc3ccccc3n2c(=O)c1=O	-5	0	0	4	-1	2	·	·
Nc1nc(Nc2ccccc2F)nc(NCc2ccco2)c1[N+](=O)[O-]	13*	0	0	1	0	3	7	2
N#C/C(=C\c1c[nH]c2ccccc12)C(=O)NC1CC1	10*	4	2	2	0	9	11*	11*
CCOC1=C2[C@H](c3ccc(Cl)cc3)N(S(=O)(=O)c3ccc(C)cc3)C[C@H]2n2c(=O)n(-c3ccccc3)c(=O)n2C1	-2	·	1	-1	-1	1	·	·
O=c1c2ccccc2sn1-c1cccc(Cl)c1	13*	-1	-2	2	-1	2	3	1
Nc1ccc(/C=C/C(=O)c2cccs2)cc1	12*	1	0	0	-1	8	9.1*	6.8*
COc1ccc(-c2cn(-c3ccc(C)cc3)c(=O)n2CC(=O)Nc2ccc(OC)cc2OC)cc1	8.8*	1	-1	1	1	-3	-4	3
O=C(Nc1ccccc1)c1nccn1Cc1ccc(F)cc1	9.9*	2	1	0	0	3	3	3
Cc1ccc(N(C(=O)c2csnn2)C(C(=O)NC2CCCC2)c2cccnc2)cc1 (centres undefined)	8	-1	0	1	-1	-1	·	·
CCC(=O)Nc1cccc(NC(=S)NC(=O)c2cccs2)c1	11*	2	2	2	-1	4	4	9.4*
COc1ccc(-c2csc(N(C)C(=O)c3ccco3)n2)cc1	8.0*	3	1	1	-2	6	6	7.9*
COc1ccc(COC(=O)N/N=C/c2cccs2)cc1	9.3*	1	1	4	0	4	3	3
COc1ccc(-c2cc(C(=O)O)c(C)o2)cc1OC	7	-3	0	0	-1	-2	·	·
C/C(=N\NC(=O)c1cc(C)nc2ccc(C)cc12)c1ccncc1	-5	-1	-4	0	0	-1	·	·
NC(=O)/C(=C\c1ccccc1)NC(=O)c1ccc(NC(=O)c2ccccc2)cc1	1	0	0	0	-1	-1	·	·
C/C(N)=C(/C#N)C(=O)CSc1n[nH]c(-c2ccccc2Br)n1	8.6*!	0	1	1	0	8	-1	1
CCN(C[C@H]1N[C@@](Cc2ccccc2)(C(=O)OC)[C@H]2C(=O)N(Cc3ccccc3)C(=O)[C@@H]12)S(=O)(=O)c1ccc(C)cc1	10*	-2	1	-1	-1	2	-7	-1
CCOC(=O)c1ccc(Nc2ncnc3ccccc23)cc1	-1	-1	1	-1	-1	-1	·	·
COCC1CCCCN1Cc1cn[nH]c1-c1ccc2cc(OC)ccc2c1 (centres undefined)	11*	0	1	-1	-1	-2	3	4
COC(=O)[C@H]1C[C@@]2(O)CN(S(=O)(=O)c3ccc(C)cc3)C[C@@]2(OC(=O)Nc2c(C)noc2C)C[C@H]1C(=O)OC	-2	0	2	0	-1	-2	·	·
O=C(CSc1nnc(Cc2ccccc2)o1)NCCc1ccccc1	8.2*	0	1	-1	-1	0	6	-1
SMILES	SMARCA2 activ	DAX1 inh-1	DAX1 inh-2	hcDAF12 agonist	ssDAF12 agonist	hgDAF-12 ag	SMARCA2 act conf	GAL4-VP16 Luc
CSc1nc(C)cc(SCC(=O)Nc2ccc(Cl)cc2Cl)n1	8.0*	-1	-1	-3	-1	-3	0	0
COc1cccc(NC(=O)c2nn(C)cc2Br)c1	8.0*	1	0	0	-1	4	4	3
O=C(OCCOc1cccc(Cl)c1)C1CCN(S(=O)(=O)c2ccccc2)CC1	-2	0	2	0	-1	1	·	·
Cc1cc(C)c(S(=O)(=O)N2CCOC23CCN(S(C)(=O)=O)CC3)c(C)c1	14*	2	1	-1	-1	-1	-3	1
COc1cccc(NC(=O)c2ccc3nsnc3c2)c1	8.1*	0	1	3	1	9	4	10*
O=C(COC(=O)Cn1nnc2ccccc21)NC1CCCC1	9.9*	0	1	-1	0	1	1	1
CCOC(=O)c1cnc(SCC(=O)c2ccccc2)nc1N	14*	2	2	0	0	6	13*	9.0*
CCN1CC(c2ccccc2)C(c2ccc(Cl)cc2)=N1 (centres undefined)	8.3*	4	0	-1	-1	0	2	-1
CCOc1ccc(CCNS(=O)(=O)c2cccc3nsnc23)cc1OCC	2	0	0	-1	-1	1	·	·
CC1Cc2ccccc2N1C(=O)COC(=O)/C=C/c1ccc(F)cc1 (centres undefined)	3	0	0	1	-1	-1	·	·
CC1CC(C)(C)N(C(=O)CSc2ccc(-c3ccc(F)cc3)nn2)c2ccccc21 (centres undefined)	-3	-1	0	0	-1	-3	·	·
COc1ccc(C(=O)CSc2nccn2C)cc1	11*	4	1	2	0	12*	5	5
Cc1ccc(O)c(NC(=O)C2CCCN2C(=O)OCc2ccccc2)c1 (centres undefined)	9.6*	0	0	3	-1	-2	-1	1
Cc1ccc(-c2nc(-c3cccnc3)no2)c(C)c1	9.2*	0	2	3	0	10	19*	13*
Cc1cc(C(=O)CSc2nc3ccc(Cl)cc3[nH]2)c(C)n1C	-2	0	0	1	-1	-2	·	·
O=C(CSc1nc2ccccc2[nH]1)c1c[nH]c2ccccc12	-1	1	0	-2	-2	2	·	·
CCSc1nnc(NC(=O)C2CSC3(C)CCC(=O)N23)s1 (centres undefined)	-3	0	1	0	-1	-1	·	·
O=C(C=Cc1ccc(OCc2ccccc2)cc1)c1c(F)cccc1F	10*	·	0	1	-1	1	9.9*	1
